We go through 58 compounds from PubChem BioAssay AID651674 (The Scripps Research Institute Molecular Screening Center, 2012).

Structures are written as SMILES. The whole screen tested about 2,200 compounds, of which about 1,700 (77%) were called active. The set was probably picked from earlier hits. A selection follows. Values without a mark were called inactive.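 How the source made its calls: active means mean inhibition across replicate wells exceeding the computed hit threshold (cut at about 13% in these data); inactive means the rest.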

The inhibition is the change of the read-out against control, counted positive when it falls.

Hepatocyte nuclear factor 4-alpha (Homo sapiens), sequence (P41235 whole entry, looked up, the tested form may be a part): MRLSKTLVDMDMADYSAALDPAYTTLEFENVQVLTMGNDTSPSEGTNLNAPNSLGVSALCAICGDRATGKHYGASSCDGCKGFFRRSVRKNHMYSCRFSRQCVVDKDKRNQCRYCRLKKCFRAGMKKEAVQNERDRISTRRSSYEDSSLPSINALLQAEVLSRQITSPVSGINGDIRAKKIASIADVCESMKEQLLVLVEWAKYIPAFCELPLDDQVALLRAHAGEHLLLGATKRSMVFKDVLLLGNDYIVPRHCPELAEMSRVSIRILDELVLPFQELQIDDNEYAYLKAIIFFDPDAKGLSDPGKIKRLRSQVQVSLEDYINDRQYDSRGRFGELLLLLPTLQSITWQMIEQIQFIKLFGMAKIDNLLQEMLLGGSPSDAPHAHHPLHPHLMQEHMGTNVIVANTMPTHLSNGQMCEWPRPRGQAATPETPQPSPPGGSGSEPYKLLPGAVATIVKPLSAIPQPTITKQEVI

The assay has as its target Hepatocyte nuclear factor 4-alpha (Homo sapiens) (UniProt P41235). Nature of the assay: HNF4 dimerization inhibitors, counter-screen for ABHD5-PLIN5 interaction inhibitor project, biochemical, split-luciferase complementation, luminescence (AID 651674).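 Further: light from luciferase halves that rejoin when HNF4 fusion proteins dimerize; 0% = DMSO only wells and the 100% control is not given.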 As to conditions: at 4 µM, active compounds read high. Background: The purpose of a counterscreen is to sort out artefacts and off-target activity.
Take `O=C(c1cccnc1)N(c1cc2sc(=O)oc2c2ccccc12)S(=O)(=O)c1ccccc1`: the inhibition is 104% (active).

Regarding `COc1ccc(CNC(=O)/C(C#N)=C/c2cccc(OC)c2OC)cc1`, the inhibition was 45.7% (active).

With `Cn1sc(=O)c2cc(S(=O)(=O)NC3CC3)ccc21`, the inhibition is 106% (active).

For the compound `Cc1cccc(C)c1NC(=O)C(Cl)C(=O)c1ccccc1` (stereo not drawn), the inhibition is 58.4% (active).

Turning to `O=C(NNc1ccccn1)c1ccc(Cl)nc1`, the inhibition is -6.91%.

Regarding `CC1=CC(C)(C)Nc2ccc(OC(=O)CN3C(=O)C4CCCCC4C3=O)cc21` (stereo not drawn), the inhibition is 52.3% (active).

In the case of `Cc1c(CCOC(=O)CC23CC4CC(CC(C)(C4)C2)C3)sc[n+]1Cc1ccc([N+](=O)[O-])cc1`, the inhibition is 5.79%.

As for `Cc1cc(-c2n[nH]c(=S)n2/N=C/C(Br)=C/c2ccccc2)n[nH]1`, the inhibition was 86.5% (active).

Consider `O=[N+]([O-])/C=C/c1ccc2c(ccn2Cc2ccccc2)c1`, for which the inhibition was 108% (active).

Regarding `COc1ccc2c(c1OC)C(=O)OC2Nc1nc(-c2ccccc2)cs1` (stereo not drawn), the inhibition is 56.7% (active).

With `Cc1cccc(C)c1NC(=O)C(c1ccc(C(F)(F)F)cc1)n1c(=O)c(-c2ccco2)nc2ccccc21` (stereo not drawn), the inhibition was 15.7% (active).

On to `O=[N+]([O-])c1c(NCCO)cc(Sc2nc3ccccc3s2)c2nonc12`, for which the inhibition is 115% (active).

`COc1ccc(-n2cc(CNC3CCOCC3)c(-c3cccc(F)c3)n2)cc1`: the inhibition was -1.5%.

With `O=C(Cn1nc(CNc2ccc(Cl)cc2)[n+]2c1CCCCC2)c1ccc(Cl)cc1`, the inhibition is 6.95%.

Turning to `O=C(NC1CCCCC1)C(c1cc2ccccc2o1)n1c(=O)c(-c2ccco2)nc2ccccc21` (stereo not drawn), the inhibition was 12.5% (active).

`O=C(/C(=C/c1cccc(Cl)c1)c1nc2ccccc2[nH]1)c1ccccc1`: the inhibition is 92% (active).

With `COc1ccccc1C1/C(=C(/O)c2ccc(C)cc2)C(=O)C(=O)N1Cc1ccco1` (stereo not drawn), the inhibition is 10.7%.

With `Cc1ccc(CS(=O)(=O)c2ncc(Cl)c(C(=O)Nc3nnc(C)s3)n2)cc1`, the inhibition is 91.8% (active).

For `O=C(CCN1CCc2ccccc2C(O)(c2ccccc2)C1)c1ccc2c(c1)OCCO2` (stereo not drawn), the inhibition is 100% (active).

Turning to `O=C1C=C(c2ccc(Cl)cc2)C(=O)N1Nc1ccccc1`, the inhibition is 107% (active).

Turning to `COc1cccc2sc(N(CCCN(C)C)C(=O)C(c3ccccc3)c3ccccc3)nc12`, the inhibition is 6.22%.

Turning to `CC1(C(=O)NCc2cccc3ccccc23)CCN1Cc1ccc(-c2ccccc2)o1` (stereo not drawn), the inhibition is 40.2% (active).

In the case of `Cc1ccc(SC(CC(=O)c2ccc(C(C)(C)C)cc2)C(=O)O)cc1` (stereo not drawn), the inhibition was 89.8% (active).

`Nc1cccc(OCCCCCOc2cccc(N)c2)c1`: the inhibition is -6.94%.

For `CC(=O)N(c1ccc2oc(=O)sc2c1)S(=O)(=O)c1ccc(C)cc1`, the inhibition is 17.5% (active).

For `Cc1cccc(NC(=O)c2nc(S(=O)(=O)Cc3ccccc3)ncc2Cl)c1`, the inhibition is 85.1% (active).

Regarding `O=C(NNc1c2ccccc2nc2ccccc12)c1cc2ccccc2cc1O`, the inhibition was 23.8% (active).

Regarding `CCOC(=O)C(=Cc1ccccc1)C(=O)c1ccccc1`, the inhibition is 97% (active).

Turning to `O=C(Nc1ccccc1)c1nnsc1S(=O)(=O)c1ccc(Cl)cc1`, the inhibition is 100% (active).

Regarding `CCN1/C(=C\c2ccc3ccccc3[n+]2CC)Sc2cc(C)ccc21`, the inhibition was 22.4% (active).

On to `COCCN(CCOC)c1nc(N)c2c(N)nc3c(c2c1C#N)CC(=O)N3Cc1ccc(Cl)cc1`, for which the inhibition was 9.32%.

As to `Cc1cccc(NC(=O)c2ccc3nsnc3c2)c1C`, the inhibition was -0.5%.

Turning to `Cc1ccc(Cc2c(-c3ccco3)nc3ccc(Cl)cn23)cc1`, the inhibition was 47.3% (active).

As to `O=C1C(Cl)=C(Oc2ccccc2)C(=O)c2ccccc21`, the inhibition is 105% (active).

Turning to `CCCCOC(=O)CNc1nnc(SCC(=O)OCC)[nH]c1=O`, the inhibition is 103% (active).

For the compound `C[C@@H]1C[C@@H]2O[C@H]2/C=C\C=C\C(=O)Cc2c(Cl)c(O)cc(O)c2C(=O)O1`, the inhibition is 47.9% (active).

As to `c1ccc(CCC2=NCCn3cccc32)cc1`, the inhibition was 4.26%.

`N#Cc1ccccc1S(=O)(=O)N1CCN(Cc2c(O)ccc3ccccc23)CC1`: the inhibition is 86.6% (active).

Consider `COC(=O)/C=C\C(=O)Nc1cccc([N+](=O)[O-])c1`, for which the inhibition is 109% (active).

For the compound `Cc1ccc(-n2nc(-c3ccco3)cc2C(=O)NCc2cccnc2)cc1`, the inhibition was 79.1% (active).

On to `Cc1cccc(C)c1NC(=O)C(c1cccc2ccccc12)n1c(=O)c(-c2ccco2)nc2ccccc21` (stereo not drawn), for which the inhibition was 5.63%.

For the compound `O=C(N/N=C/C=C/c1ccco1)c1cccs1`, the inhibition was 39% (active).

In the case of `CC(=O)c1ccc(NC(=O)CCc2nnc3ccc(NCc4ccco4)nn23)cc1`, the inhibition is 2.03%.

On to `CCC(C(=O)OCCN(CC)CC)c1ccccc1` (stereo not drawn), for which the inhibition was 32.3% (active).

Take `O=C(/C=C/c1ccc(Cl)c([N+](=O)[O-])c1)c1ccc(O)cc1`: the inhibition is 72.8% (active).

Turning to `N#Cc1ccc(C(C(=O)NCc2ccccc2)n2c(=O)c(-c3ccco3)nc3ccccc32)cc1` (stereo not drawn), the inhibition was 46.7% (active).

Turning to `O=c1[nH]c(/C=C\c2cccc(C(F)(F)F)c2)nc(O)c1[N+](=O)[O-]`, the inhibition is 73.2% (active).

With `COc1ccc(C(C[N+](=O)[O-])n2nc(C)cc2C)cc1` (stereo not drawn), the inhibition is 87.3% (active).

On to `O=C1/C(=C\c2ccc([N+](=O)[O-])cc2)CS(=O)(=O)C/C1=C/c1ccc([N+](=O)[O-])cc1`, for which the inhibition is 108% (active).

Take `COc1ccc(CCNC(=O)c2nnc(CS(=O)(=O)c3ccccc3)o2)cc1OC`: the inhibition was 2.92%.

In the case of `Cc1ccc(NC(=O)Cn2sc3ccccc3c2=O)cc1`, the inhibition was 118% (active).

Take `CC1Cc2ccccc2N1CC(=O)Nc1ccc(S(N)(=O)=O)cc1` (stereo not drawn): the inhibition was -0.75%.

In the case of `CC(=O)Nc1ccc(C=CC(=O)c2ccc([N+](=O)[O-])cc2)cc1`, the inhibition is 82.5% (active).

With `COC(=O)C1(C)NC(c2ccccc2OC)C2C(=O)N(c3ccccc3)C(=O)C21` (stereo not drawn), the inhibition is 2.83%.

On to `O=C(O)c1ccc2c(c1)C(=O)N(c1ccc(/C=C/C(=O)c3ccccc3)cc1)C2=O`, for which the inhibition was 89.2% (active).

On to `COc1ccccc1-n1nnnc1S(=O)(=O)Cc1ccc(Cl)cc1`, for which the inhibition is 32.1% (active).

For `Cc1ccc(NC(=O)c2cc(-c3ccc(C)o3)nc3ccccc23)nc1`, the inhibition is 44.1% (active).

Take `COc1ccc2c(c1)c(=Cc1ccc(N(C)C)cc1)c1cc(-c3ccccc3)[n+](C)n12`: the inhibition was 18.1% (active).
